Assay [1] in a line: Tanguay_ZF_120hpf_JAW_legacy: (Legacy) Oregon State University Tanguay Lab 120 Hour Post-fertilization zebrafish Assay for Jaw Malformation (AID 2283638).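 On AC50: active means more embryos with jaw malformation than DMSO controls.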 Put shortly:
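Steps: dechorionate 4 hpf embryos (pronase); plate 1/well at 6 hpf; add test chemical, 0.64% DMSO final; seal, cover, hold at 28C statically to 120 hpf; score jaw defect presence/absence microscopically. Dead embryos not scored.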

Assay [2] can be described thus: Tanguay_ZF_120hpf_OTIC_legacy: (Legacy) Oregon State University Tanguay Lab 120 Hour Post-fertilization zebrafish Assay for Otic Vesicle Malformation (AID 2283639). Put shortly:
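Statically exposed wild-type 5D zebrafish embryos, kept sealed and dark at 28C through 120 hours post fertilization, were examined by brightfield microscopy for otic vesicle defects. Responses were recorded as present or absent and analysed relative to DMSO.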

Assay [3] can be described thus: Tanguay_ZF_120hpf_PE_legacy: (Legacy) Oregon State University Tanguay Lab 120 Hour Post-fertilization zebrafish Assay for Pericardial Edema (AID 2283640).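 On AC50: potency for increased incidence of pericardial edema versus DMSO baseline.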 An outline of the steps: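 Embryos from wild-type 5D adults were staged, then dosed in 0.64% DMSO. They were kept sealed in the dark at 28C until 120 hpf. Pericardial edema was then recorded as present or absent.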

Assay [4] is described as follows: Tanguay_ZF_120hpf_PFIN_legacy: (Legacy) Oregon State University Tanguay Lab 120 Hour Post-fertilization zebrafish Assay for Pectoral Fin Malformation (AID 2283648).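 Further: each larva judged yes or no for fin defect by brightfield with dead larvae skipped.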 An outline of the steps:
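Pectoral fin malformation was recorded as a binary endpoint at 120 hpf in wild-type Tropical 5D larvae, which had been dechorionated and exposed statically from 6 hpf at 28C in 0.64% DMSO. Dead embryos were excluded.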

A short description of assay [5]: Tanguay_ZF_120hpf_PIG_legacy: (Legacy) Oregon State University Tanguay Lab 120 Hour Post-fertilization zebrafish Assay for Pigmentation Malformation (AID 2283650). An outline of the steps:
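Pigment malformation recorded as a binary call at 120 hpf in zebrafish (Tropical 5D) exposed singly from 6 hpf after pronase dechorionation. Static, sealed, 28C exposure, 0.64% DMSO; mortality excludes scoring; positive-direction fit against DMSO.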

Assay [6] can be described thus: Tanguay_ZF_120hpf_CIRC_legacy: (Legacy) Oregon State University Tanguay Lab 120 Hour Post-fertilization zebrafish Assay for Circulatory Malformation (AID 2283651). An outline of the steps:
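Embryos are dechorionated at 4 hpf, plated one per well at 6 hpf, then held under static exposure at 28C until 120 hpf. Malformations are recorded as binary calls; mortality excludes other endpoints.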

A short description of assay [7]: Tanguay_ZF_120hpf_SWIM_legacy: (Legacy) Oregon State University Tanguay Lab 120 Hour Post-fertilization zebrafish Assay for Swim Bladder Malformation (AID 2283654).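 Further: swim bladder malformation in each larva scored yes or no under brightfield.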 Put shortly:
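Scoring is binary for swim bladder defects at 120 hpf, by brightfield inspection of zebrafish larvae. Embryos were exposed singly from 6 hpf after pronase dechorionation, at 28C with 0.64% DMSO; mortality excluded scoring.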

A short description of assay [8]: Tanguay_ZF_120hpf_TR_legacy: (Legacy) Oregon State University Tanguay Lab 120 Hour Post-fertilization zebrafish Assay for Touch Response (AID 2283667). Put shortly: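 Binary touch-response endpoint in larvae at 120 hpf after static waterborne exposure from embryo stage (28°C, 0.64% DMSO vehicle, 5 uM trimethyltin chloride as positive control); embryos dead at 24 or 120 hpf excluded; fitted as gain versus DMSO.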

Assay [9] in a line: Tanguay_ZF_120hpf_BRAI_legacy: (Legacy) Oregon State University Tanguay Lab 120 Hour Post-fertilization zebrafish Assay for Brain Malformation (AID 2283641). Put shortly:
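Wild-type 5D larvae, static waterborne exposure to 120 hpf, 28C, 0.64% v/v DMSO. Brightfield scoring of brain defects, binary; dead embryos excluded. Positive ctrl 5uM trimethyltin chloride.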

Assay [10] in a line: Tanguay_ZF_120hpf_SOMI_legacy: (Legacy) Oregon State University Tanguay Lab 120 Hour Post-fertilization zebrafish Assay for Somite Malformation (AID 2283647). Put shortly:
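Read-out: presence or absence of somite malformation in 120 hpf larvae, gain-of-signal relative to DMSO baseline. Embryos lacked chorion (pronase, 4 hpf) and were exposed statically from 6 hpf at 28C; dead larvae not scored.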

Assay [11] can be described thus: Tanguay_ZF_120hpf_CFIN_legacy: (Legacy) Oregon State University Tanguay Lab 120 Hour Post-fertilization zebrafish Assay for Caudal Fin Malformation (AID 2283649). An outline of the steps:
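Binary presence or absence of caudal fin malformation at 120 hpf, read by brightfield microscopy, with DMSO as baseline. Larvae came from 5D wild-type embryos exposed statically from 6 hpf at 28C after pronase dechorionation.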

A short description of assay [12]: Tanguay_ZF_120hpf_TRUN_legacy: (Legacy) Oregon State University Tanguay Lab 120 Hour Post-fertilization zebrafish Assay for Truncated Body (AID 2283655). Put shortly: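 Truncated body is recorded as a binary endpoint at 120 hpf by brightfield imaging of wild-type 5D larvae. Exposure runs statically from 6 hpf at 28C with 0.64% DMSO; embryos dying earlier are not scored.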

Assay [13] concerns Thyroperoxidase (TPO), gene 54314. As to the kind of experiment: CCTE_Simmons_AUR_rTPO: CCTE's Amplex UltraRed Assay for Thyroperoxidase (TPO) Inhibition, Simmons Lab (AID 2283662).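 Further: potency for loss of signal meaning inhibition of peroxidase activity.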 Put shortly:
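Rat thyroid microsomes (5 ug protein) were incubated with test compound (8 concentrations, 5 nM–87.5 uM final, 0.5% DMSO), 25 uM Amplex UltraRed and 300 uM H2O2 in 200 mM phosphate buffer for 30 min at 37C in the dark; fluorescence read at 544/590 nm.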

A short description of assay [14]: CCTE_Simmons_CellTiterGLO_HEK293T: Viability Assessment in CCTE's Assays for Thyroperoxidase (TPO) Inhibition, Simmons Lab (AID 2283665). An outline of the steps:
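Cells were seeded overnight, then exposed to an eight-point series up to 87.5 uM final for 24 hours. CellTiter-Glo reagent was added and luminescence read after 20 min, giving ATP-based viability versus DMSO.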
For orientation: Cellular ATP, detected with luciferase, serves as a proxy for viable cell number.

A short description of assay [15]: Tanguay_ZF_120hpf_NC_legacy: (Legacy) Oregon State University Tanguay Lab 120 Hour Post-fertilization zebrafish Assay for Notochord and Tail Malformation (AID 2283656). An outline of the steps: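 Binary scoring of notochord distortion by brightfield microscopy; embryos dying were not scored. Wild-type Tropical 5D embryos, chorion removed, exposed singly and statically from 6 to 120 hpf, 28C, sealed, 0.64% DMSO.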

Read-out in assay [16]: kallikrein-3 (KLK3), KLK3 (gene 354)
As to the kind of experiment: LTEA_HepaRG_KLK3: Life Technologies and Expression Analysis (LTEA) Assay for kallikrein-3 (KLK3) using HepaRG (AID 2283652; active means hit-call score of the fitted dose curve at least 0.9, where 1 is the maximum; inactive means score below 0.9). The following applies: mRNA level, 48 h; actives raise or lower the signal. Put shortly:
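KLK3 transcript levels were measured by TaqMan qRT-PCR with normalisation to three housekeeping genes. HepaRG cultures received chemicals for 48 h at up to 100 uM (half-log, 8 points, 0.5% DMSO vehicle), fitted in both directions against DMSO.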

Read-out in assay [17]: solute carrier (SLC22A6), SLC22A6 (gene 9356)
Kind of assay: LTEA_HepaRG_SLC22A6: Life Technologies and Expression Analysis (LTEA) Assay for solute carrier (SLC22A6) using HepaRG (AID 2283653; active means hit-call score of the fitted dose curve at least 0.9, where 1 is the maximum; inactive means score below 0.9). As to conditions: mRNA level, 48 h; actives raise or lower the signal. An outline of the steps: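 Read-out is SLC22A6 transcript level by qRT-PCR, normalised to three housekeeping genes and fitted for gain or loss relative to 0.5% DMSO vehicle. Human HepaRG cells received chemicals at up to 100 uM for 48 h.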

Read-out in assay [18]: solute carrier (SLC10A1), SLC10A1 (gene 6554)
As to the kind of experiment: LTEA_HepaRG_SLC10A1: Life Technologies and Expression Analysis (LTEA) Assay for solute carrier (SLC10A1) using HepaRG (AID 2283657; active means hit-call score of the fitted dose curve at least 0.9, where 1 is the maximum; inactive means score below 0.9). As to conditions: mRNA level, 48 h; actives raise or lower the signal. Put shortly:
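SLC10A1 transcript measured by TaqMan qRT-PCR, housekeeping-normalised, after 48 h chemical treatment of human HepaRG cells. Eight concentrations (half-log, max 100 uM, 0.5% DMSO vehicle) in duplicate; fitted bidirectionally against DMSO baseline.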

Read-out in assay [19]: matrix metalloproteinase-1 (MMP1), MMP1 (gene 4312)
Kind of assay: LTEA_HepaRG_MMP1: Life Technologies and Expression Analysis (LTEA) Assay for matrix metalloproteinase-1 (MMP1) using HepaRG (AID 2283658; active means hit-call score of the fitted dose curve at least 0.9, where 1 is the maximum; inactive means score below 0.9). As to conditions: mRNA level, 48 h; actives raise or lower the signal. An outline of the steps:
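HepaRG, ~100,000 cells/well, 48 h pre-culture; serum-free induction medium; test chemical 8 conc (max 100 uM, half-log), duplicate, 48 h; 0.5% DMSO; qRT-PCR MMP1, housekeeping-normalized; gain/loss fit vs DMSO.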

Read-out in assay [20]: Cytochrome P450 (CYP24A1_1), CYP24A1 (gene 1591)
As to the kind of experiment: LTEA_HepaRG_CYP24A1_1: Life Technologies and Expression Analysis (LTEA) Assay for Cytochrome P450 (CYP24A1_1) using HepaRG (AID 2283671; active means hit-call score of the fitted dose curve at least 0.9, where 1 is the maximum; inactive means score below 0.9). As to conditions: mRNA level, 48 h; actives raise or lower the signal. An outline of the steps:
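Differentiated human HepaRG cells were exposed in duplicate for 48 h in serum-free induction medium to eight concentrations (top 100 uM, half-log steps, 0.5% DMSO). CYP24A1 mRNA was quantified by TaqMan qRT-PCR, normalized to ACTB, GAPDH and POLR2A, and fitted bidirectionally versus DMSO.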

Results filed as inconclusive are left out. The source made the active and inactive calls. How the source made its calls, unless noted: active means hit-call score of the fitted dose curve at least 0.9, where 1 is the maximum; inconclusive means response in the unintended direction; inactive means score below 0.9.

On to `Cn1c(=O)c2[nH]cnc2n(C)c1=O`, for which the outcome in assay [1], in [2], in [3], in assay [4], in assay [5] and in [6] was inactive. Also, the result in [7] and in [8] was inactive.

On to `Cc1nccn1-c1ccc(Sc2cccc(C3(C(N)=O)CCOCC3)c2)cc1`, for which the compound was classed as inactive in [1], in assay [2], in [9], in assay [10], in [4] and in [5]. The outcome in [6] and in assay [8] was inactive.

For the compound `OC(Cn1cncn1)(Cn1cncn1)c1ccc(F)cc1F`, the compound was called inactive in [1], in [2], in assay [3], in [11], in [5] and in [6]. In addition, the call in assay [7] and in assay [8] was inactive.

Broadly, the AC50 is the concentration giving half of the maximal activity seen. For the compound `O=C(NO)C1(NS(=O)(=O)c2ccc(Oc3ccc(F)cc3)cc2)CCOCC1`, the outcome in [1], in assay [2], in assay [3], in [9], in assay [11] and in assay [5] was inactive. In addition, the compound was classed as inactive in assay [6], in assay [7], in [12], in assay [14] and in assay [8]. Besides, the AC50 in assay [13] is 18.1 µM (active).

Regarding `c1ccc(C(O[C@@H]2CCCN(CCc3ccc4c(c3)OCO4)C2)c2ccccc2)cc1`, the AC50 in assay [1] was 44.8 µM (active); in [2] it was 45.8 µM (active); in assay [3], 36 µM (active); in assay [9], 42 µM (active); in assay [11], 37.2 µM (active); in assay [5] it was 42.4 µM (active). Moreover, the AC50 in assay [12] was 38.2 µM (active); in assay [8] it was 53.6 µM (active). Moreover, the compound was classed as inactive in assay [10], in assay [6], in assay [7] and in [15].

Take `Cc1nc(-c2ccccn2)ncc1C(=O)Nn1cc(C)c2cc(F)ccc21`: the call in assay [1], in assay [2], in assay [3], in assay [9], in [10] and in assay [11] was inactive. Besides, the outcome in [5], in [6], in assay [7] and in [8] was inactive.

For the compound `CC1(C)C(=O)N(Cl)C(=O)N1Cl`, the compound was classed as inactive in assay [1], in [2], in [9], in assay [4], in assay [11] and in assay [5]. Besides, the result in assay [6], in assay [7], in assay [15] and in assay [8] was inactive.

Regarding `CCCC(CCC)C(=O)O`, the compound was classed as inactive in assay [1], in [2], in [9], in assay [4], in assay [11] and in assay [5]. Further, the compound was classed as inactive in assay [6], in assay [16], in assay [17], in assay [7], in assay [12] and in [18]. Further, the compound was classed as inactive in [19], in [8] and in [20].

Values taken from PubChem BioAssay (EPA / NIEHS).
